# Measured values published in ChEMBL document CHEMBL3988442, “University of Dundee, Small-Polar-MMV Screening Library” (2021).
# Among all 69,000 compounds or so, about 1,000 (1.4%) showed an effect of 50% or more. Only a selection was taken, and strong results are over-represented in it overall.
# System: Leishmania donovani
# Test: Leishmania intramacrophage assay
# Type: functional, organism-based
# Parameters: scale not given: in the data most compounds retested in dose-response had high values
structure (smiles),measurement,setting,value
CN(C)C(=O)C1CN(c2ncccn2)CCN1C (centres undefined),Percent Effect,"30.3 µM, […]",10.06%
COc1nc2c(cc1C(=O)N1CCCC1c1ccccn1)CCC2 (centres undefined),Percent Effect,"30.3 µM, […]",15.04%
CCn1cnnc1C1CCN(C(=O)C(OC)c2ccccc2)CC1 (centres undefined),Percent Effect,"30 µM, 30.03 µM",25.64%
CCc1ccc(CN2CCC3(CC2)CC(N2CCN(C)CC2)CO3)cc1.O=C(O)C(F)(F)F (centres undefined),Percent Effect,"30 µM, 30.03 µM",78.58%
O=C(O)C(F)(F)F.c1cnc(NC2COC3(CCN(Cc4cccs4)CC3)C2)nc1 (centres undefined),Percent Effect,"30.3 µM, […]",-71.32%
CN1CCN(C2COC3(CCN(Cc4ccsc4)CC3)C2)CC1.O=C(O)C(F)(F)F.O=C(O)C(F)(F)F (centres undefined),Percent Effect,"30.3 µM, […]",20.49%
CN1CCN(C2COC3(CCN(Cc4ccc(F)cc4)CC3)C2)CC1.O=C(O)C(F)(F)F.O=C(O)C(F)(F)F.O=C(O)C(F)(F)F (centres undefined),Percent Effect,"30.3 µM, […]",32.4%
Fc1cnc(N2CCOC3(CCN(Cc4ccsc4)CC3)C2)nc1.O=C(O)C(F)(F)F.O=C(O)C(F)(F)F,Percent Effect,"30 µM, 30.03 µM",16.14%
CN1CCN(C2COC3(CCN(Cc4cccs4)CC3)C2)CC1.O=C(O)C(F)(F)F.O=C(O)C(F)(F)F (centres undefined),Percent Effect,"30.3 µM, […]",53.18%
Fc1cnc(N2CCOC3(CCN(Cc4cccs4)CC3)C2)nc1.O=C(O)C(F)(F)F.O=C(O)C(F)(F)F,Percent Effect,"30.3 µM, […]",53.49%
O=C(O)C(F)(F)F.O=C(c1ccccc1)N1CCOC2(CCN(Cc3cccs3)CC2)C1,Percent Effect,"30.3 µM, […]",5.175%
Cc1ccc(CN2CCC3(CC2)CC(N2CCN(C)CC2)CO3)s1.O=C(O)C(F)(F)F.O=C(O)C(F)(F)F.O=C(O)C(F)(F)F (centres undefined),Percent Effect,"30.3 µM, […]",35.32%
COc1ccc(C2CC(=O)Oc3cc(C)[nH]c(=O)c32)cc1 (centres undefined),Percent Effect,"30 µM, 30.03 µM",-4.044%
Cc1nnc(C2Cc3ccccc3CN2Cc2nc(C(C)C)no2)o1 (centres undefined),Percent Effect,30 µM,-13.45%
CC(C)N1C(=O)CC(NC(=O)c2cc(Cl)sc2Cl)C1=O (centres undefined),Percent Effect,"30.3 µM, […]",8.109%
O=C(NCc1cccnc1)[C@@H]1C[C@H]2[C@H](CCN2c2ncccn2)O1.O=C(O)C(F)(F)F.O=C(O)C(F)(F)F,Percent Effect,"30.3 µM, […]",4.628%
COCC(NC(=O)NCc1cccc(C#N)c1)c1ccco1 (centres undefined),Percent Effect,"30.3 µM, […]",13.13%
Cc1noc(CN2CCN(CCO)CC2)n1,Percent Effect,"30.3 µM, […]",9.212%
Cc1noc(CN2CCN(c3cncc(Cl)n3)CC2)n1,Percent Effect,"30.3 µM, […]",51.54%
Cc1nc(CN2CCN(c3cncc(Cl)n3)CC2)no1,Percent Effect,"30.3 µM, […]",-1.637%
Cc1nc2cc(C(=O)N3CCCC(n4cncn4)C3)ccc2n1C (centres undefined),Percent Effect,"30 µM, 30.03 µM",12.85%
Fc1cccnc1N1CCCC(c2nccs2)C1 (centres undefined),Percent Effect,"30.3 µM, […]",14.11%
Cc1cccc(CN2CCC(NCC3CNc4cc(C)nn4C3)CC2)c1 (centres undefined),Percent Effect,"30.3 µM, […]",50.3%
Cc1ccccc1CN1CCC(NCC2CNc3ccnn3C2)CC1 (centres undefined),Percent Effect,"30 µM, 30.03 µM",58.34%
Cc1cc2n(n1)CC(CNC1CCN(c3ccccn3)CC1)CN2 (centres undefined),Percent Effect,"30.3 µM, […]",-5.394%
Cc1cc2n(n1)CC(CNC1CCN(Cc3ccncc3)CC1)CN2 (centres undefined),Percent Effect,"30.3 µM, […]",2.182%
OCc1ccccc1CNCC1CNc2ccnn2C1 (centres undefined),Percent Effect,"30.3 µM, […]",22.72%
Cc1cc2n(n1)CC(CNC1CCN(CCc3ccccc3)CC1)CN2 (centres undefined),Percent Effect,"30.3 µM, […]",15.82%
c1ccc(Cn2cccn2)c(CNCC2CNc3ccnn3C2)c1 (centres undefined),Percent Effect,"30 µM, 30.03 µM",46.43%
Cc1cc2n(n1)CC(CNC1CCN(Cc3ccccn3)CC1)CN2 (centres undefined),Percent Effect,"30.3 µM, […]",17.09%
Cc1cc2n(n1)CC(CNC1CCN(Cc3ccccc3C)CC1)CN2 (centres undefined),Percent Effect,"30 µM, 30.03 µM",54.12%
O=C(c1cscn1)N1CCc2ncnc(-c3ccncc3)c2CC1,Percent Effect,"30.3 µM, […]",15.49%
Cc1ncc2c(c1CNC(=O)C1(c3ccc(F)cc3)CC1)CCNC2,Percent Effect,"30.3 µM, […]",8.933%
Oc1cc(CN2CCC(O)(Cn3ccnc3)CC2)nc2ccc(F)cc12,Percent Effect,"30.3 µM, […]",12.45%
Cc1nc(CN2CCCC(N(C)Cc3c(C)noc3C)C2)no1 (centres undefined),Percent Effect,"30 µM, 30.03 µM",36.91%
COc1ccc(C(=O)N2CCCCC2c2nc(C)cs2)nn1 (centres undefined),Percent Effect,"30 µM, 30.03 µM",9.548%
O=C(C1CNCCO1)N1CCCC(c2ccccc2)(c2ccccc2)C1 (centres undefined),Percent Effect,"30.3 µM, […]",80.57%
O=C(C1CNCCO1)N1CCC(c2cc(N3CCCC3)ncn2)CC1 (centres undefined),Percent Effect,"30.3 µM, […]",-9.261%
CCn1c(CC2CCN(C(=O)C3CNCCO3)CC2)nn(C)c1=O (centres undefined),Percent Effect,"30.3 µM, […]",-9.405%
Cc1cccc(CN2CC[C@H]3O[C@H](C(=O)Nc4cnccn4)CC[C@H]32)n1.O=C(O)C(F)(F)F.O=C(O)C(F)(F)F,Percent Effect,"30.3 µM, […]",32.33%
O=C(NCc1cccnc1)[C@@H]1CC[C@@H]2[C@@H](CCN2c2ncc(F)cn2)O1.O=C(O)C(F)(F)F.O=C(O)C(F)(F)F,Percent Effect,"30.3 µM, […]",56.7%
Cc1csc(CN2CC[C@H]3O[C@H](C(=O)Nc4cccnc4)CC[C@H]32)n1.O=C(O)C(F)(F)F.O=C(O)C(F)(F)F,Percent Effect,"30.3 µM, […]",50.68%
O=C(NCc1cccnc1)[C@H]1CC[C@@H]2[C@@H](CCN2c2ncccn2)O1.O=C(O)C(F)(F)F.O=C(O)C(F)(F)F,Percent Effect,"30.3 µM, […]",6.718%
O=C(Nc1cnccn1)[C@@H]1CC[C@@H]2[C@@H](CCN2Cc2nccs2)O1.O=C(O)C(F)(F)F,Percent Effect,"30.3 µM, […]",-8.357%
O=C(NCc1cccnc1)[C@@H]1CC[C@@H]2[C@@H](CCN2c2ncccn2)O1.O=C(O)C(F)(F)F.O=C(O)C(F)(F)F,Percent Effect,"30.3 µM, […]",42.67%
CC(C)CN1CC(O)CN(S(=O)(=O)c2ccccc2)CC1=O (centres undefined),Percent Effect,"30.3 µM, […]",-1.941%
CN(Cc1ccncc1)C(=O)NCc1nnc2n1CCCCC2,Percent Effect,30 µM,-1.906%
COCCn1cc(NCc2cn(C)nc2-c2ccncc2)cn1,Percent Effect,"30.3 µM, […]",4.13%
O=C(O)C(F)(F)F.OCCN1CCOC2(CCCN(c3cccc(F)c3)C2)C1 (centres undefined),Percent Effect,"30 µM, 30.03 µM",37.14%
Cc1ccc(C2CSCCN2C(=O)c2cccs2)o1 (centres undefined),Percent Effect,"30.3 µM, […]",15.58%
CN1CC2(CCN(C(=O)c3cn4cccnc4n3)CC2)CC1=O,Percent Effect,"30.3 µM, […]",-9.039%
CC(C)CN1CC2(CCN(C(=O)c3cn4cccnc4n3)CC2)CC1=O,Percent Effect,"30.3 µM, […]",-23.89%
CCN1CC2(CCC1=O)CCN(C(=O)c1cn3cccnc3n1)CC2,Percent Effect,"30.3 µM, […]",50.01%
CC1c2ncc(Cn3cncn3)n2CCN1C(=O)Cc1cccs1 (centres undefined),Percent Effect,"30.3 µM, […]",31.82%
CCOCc1cnc2n1CCN(C(=O)Cc1cccs1)C2C (centres undefined),Percent Effect,"30.3 µM, […]",53.58%
CCOCc1cnc2n1CCN(C(=O)Cc1ccco1)C2C (centres undefined),Percent Effect,"30.3 µM, […]",17.38%
Cl.c1cnc(Nc2cncc(C3CCCN3)n2)cn1 (centres undefined),Percent Effect,"30.3 µM, […]",5.876%
Cc1cnc(N2CCC3(CC2)CC(NC(=O)N(C)C)CO3)nc1 (centres undefined),Percent Effect,"30.3 µM, […]",5.267%
O=C(NCC1CC1)c1cc2c(s1)CCN2c1ncccn1,Percent Effect,"30.3 µM, […]",54.07%
CCCNC(=O)c1cc2c(s1)CCN2c1ncccn1,Percent Effect,"30.3 µM, […]",24.35%
O=C(NCCN1CCCC1)c1cc2c(s1)CCN2c1ncccn1,Percent Effect,"30.3 µM, […]",35.65%
COc1ccc(CCN2C(=O)O[C@@H]3CN(C4CCSCC4)C[C@@H]32)cc1,Percent Effect,"30.3 µM, […]",4.59%
COc1cccn(C(C)C(=O)NC2CCCC2)c1=O (centres undefined),Percent Effect,"30.3 µM, […]",28.93%
COc1cc(CN2CCCC2c2cccc(F)c2)cc(OC)c1OC (centres undefined),Percent Effect,"30.3 µM, […]",4.07%
COc1cccc(CN2CCCC2c2cccc(F)c2)c1OC (centres undefined),Percent Effect,"30.3 µM, […]",48.24%
COc1ccc(CN2CCCC2c2cccc(F)c2)c(OC)c1OC (centres undefined),Percent Effect,"30.3 µM, […]",53.41%
COc1cc(OC)cc(N2CCC(NCc3cc[nH]n3)C2)c1 (centres undefined),Percent Effect,"30.3 µM, […]",11.55%
Cc1nc[nH]c1CNC1CC(=O)N(CCc2cccc(Cl)c2)C1 (centres undefined),Percent Effect,"30.3 µM, […]",-19.6%
O=C1CC(NCc2ncc[nH]2)CN1CCc1cccc(Cl)c1 (centres undefined),Percent Effect,"30.3 µM, […]",87.49%
Clc1cc(Cl)cc(CN2CCC(NCc3cc[nH]n3)CC2)c1,Percent Effect,"30.3 µM, […]",71.72%
CN1CCN(Cc2cccc(NCc3ncc[nH]3)c2)CC1,Percent Effect,"30.3 µM, […]",3.083%
Cc1cccc(OC2CCN(Cc3ncc[nH]3)CC2)c1,Percent Effect,"30.3 µM, […]",-10.49%
Clc1cc(Cl)cc(CN2CCC(NCc3ncc[nH]3)CC2)c1,Percent Effect,"30.3 µM, […]",84.31%
O=C1CC(NCc2ccncc2)CN1CCc1cccc(Cl)c1 (centres undefined),Percent Effect,"30.3 µM, […]",37.94%
Clc1cccc(N2CCC(NCc3cc[nH]n3)C2)c1 (centres undefined),Percent Effect,"30.3 µM, […]",14.09%
COc1ccc(CCN2CC(NCc3ncc[nH]3)CC2=O)cc1 (centres undefined),Percent Effect,"30.3 µM, […]",17.72%
Clc1cccc(N2CCC(NCc3ncc[nH]3)C2)c1 (centres undefined),Percent Effect,"30.3 µM, […]",26.13%
Brc1ccc(CN2CCC(NCc3ncc[nH]3)CC2)cc1,Percent Effect,"30.3 µM, […]",85.49%
O=c1cnc2ccccc2n1CCCn1cccn1,Percent Effect,"30.3 µM, […]",-23.4%
Cc1cc(O)c(OCC(=O)/N=c2\[nH]cc(C)s2)cn1,Percent Effect,"30 µM, 30.03 µM",13.79%
CC(=O)Nc1nc(C(=O)N2CCCC2c2noc(C3CC3)n2)cs1 (centres undefined),Percent Effect,"30.3 µM, […]",0.7706%
CN1CC(c2ccccc2)CC12CCN(C(=O)c1cccnc1)CC2 (centres undefined),Percent Effect,"30.3 µM, […]",13.25%
CC(C)n1ccnc1C1CCN(C(=O)C2COc3ccccc3O2)CC1 (centres undefined),Percent Effect,"30 µM, 30.03 µM",-2.599%
Cc1cc(C)nc(NCCC(=O)Nc2ccc(Cn3cncn3)cc2)n1,Percent Effect,"30.3 µM, […]",18.2%
COc1cc(N2CC[C@@H]3O[C@@H](c4ccnc(C)n4)C[C@H]3C2)ncn1,Percent Effect,"30.3 µM, […]",16.01%
COc1cc(N2CC[C@@H]3O[C@@H](c4ccncn4)C[C@H]3C2)ncn1,Percent Effect,"30.3 µM, […]",101.1%
Cc1ccc(N2CC[C@@H]3O[C@@H](c4ccncn4)C[C@H]3C2)nn1,Percent Effect,"30.3 µM, […]",12.48%
CC(=O)Nc1ncc(S(=O)(=O)Nc2ccccc2)s1,Percent Effect,"30.3 µM, […]",-54.24%
CCc1nnc(CNC2CCCN(Cc3noc(C4CC4)n3)C2)o1 (centres undefined),Percent Effect,30 µM,-1.291%
O=c1[nH]cnc2c1CCN(S(=O)(=O)c1ccc(OC(F)(F)F)cc1)C2,Percent Effect,"30.3 µM, […]",24.26%
CCOCCOc1ccc(S(=O)(=O)N2CCc3c(nc[nH]c3=O)C2)cc1,Percent Effect,"30.3 µM, […]",59.04%
O=c1[nH]cnc2c1CCN(S(=O)(=O)c1ccc(Cl)cc1)C2,Percent Effect,"30.3 µM, […]",10.57%
CC(=O)c1cn(CCC(=O)NCCC(=O)O)c2ccccc12,Percent Effect,"30 µM, 30.03 µM",18%
CN(C)c1cccc(C(=O)N2CCn3c(nnc3-c3ccccc3)C2)c1,Percent Effect,"30.3 µM, […]",3.878%
